According to PubChem BioAssay AID488840 (Broad Institute, 2010):
The campaign covered roughly 1,400 compounds. About 45 (3%) were called active.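 The calls were made as follows: active = half-maximal dose of signal decrease from fit no higher than ten times the top valid tested dose; inconclusive = fit invalid, or curve flat with 30 to 70% inhibition; inactive = the rest.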 The list is a sample of the results. Entries with a potency or affinity are not part of this list.

target: Lysine-specific demethylase 4A (Homo sapiens) (UniProt O75164); experiment: JMJD2A histone demethylase inhibitors, dose response, selectivity assay for GASC-1 inhibitor project, biochemical, DELFIA europium, cherry-picked samples (AID 488840); conditions: GST-JMJD2A(1-420) H3K9me3 demethylation; series mostly up to 6 µM;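 also: europium signal reports the dimethyl H3K9 product detected by antibody so inhibitors lower it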
Sequence (O75164 whole entry, looked up): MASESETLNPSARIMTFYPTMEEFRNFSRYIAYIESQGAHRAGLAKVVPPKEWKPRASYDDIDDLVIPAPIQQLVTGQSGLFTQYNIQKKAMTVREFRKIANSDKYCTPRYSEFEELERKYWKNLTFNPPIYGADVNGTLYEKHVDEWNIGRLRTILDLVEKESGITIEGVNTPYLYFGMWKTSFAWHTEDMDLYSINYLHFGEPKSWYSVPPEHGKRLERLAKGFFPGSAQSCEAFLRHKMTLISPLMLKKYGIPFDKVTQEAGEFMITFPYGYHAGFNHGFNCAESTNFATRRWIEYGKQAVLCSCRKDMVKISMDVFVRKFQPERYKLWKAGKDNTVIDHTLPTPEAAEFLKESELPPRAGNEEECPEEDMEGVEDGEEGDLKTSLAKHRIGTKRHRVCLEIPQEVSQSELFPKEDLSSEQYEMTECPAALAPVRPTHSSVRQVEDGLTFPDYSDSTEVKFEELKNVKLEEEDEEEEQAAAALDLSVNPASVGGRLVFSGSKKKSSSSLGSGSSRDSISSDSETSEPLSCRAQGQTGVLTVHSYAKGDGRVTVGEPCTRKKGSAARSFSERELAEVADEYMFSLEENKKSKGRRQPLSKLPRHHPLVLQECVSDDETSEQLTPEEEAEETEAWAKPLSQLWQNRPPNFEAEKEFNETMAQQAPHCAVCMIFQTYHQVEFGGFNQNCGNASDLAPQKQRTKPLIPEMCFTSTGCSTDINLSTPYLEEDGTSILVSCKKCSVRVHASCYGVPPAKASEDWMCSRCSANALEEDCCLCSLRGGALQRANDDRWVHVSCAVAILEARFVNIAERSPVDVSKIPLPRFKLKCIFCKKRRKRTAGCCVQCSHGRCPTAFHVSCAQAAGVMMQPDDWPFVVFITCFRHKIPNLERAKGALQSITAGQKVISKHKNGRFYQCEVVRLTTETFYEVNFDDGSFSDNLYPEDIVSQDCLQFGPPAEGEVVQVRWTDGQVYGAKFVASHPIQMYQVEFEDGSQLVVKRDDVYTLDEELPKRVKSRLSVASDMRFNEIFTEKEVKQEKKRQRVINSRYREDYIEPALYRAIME

Compound | outcome
CC(C)C[C@@H]1CN=C(N)N1C[C@@H]1CCCN1C[C@H](C)N1C[C@@H](Cc2ccccc2)N(CCc2ccc(Cl)c(Cl)c2)C1=N | inactive
Cc1ccc(S(=O)(=O)N2CCOCC2)cc1C(=O)NNC(=O)c1ccoc1C | inactive
COCCCNC(=O)CC1C[C@H](C(=O)N2CCOCC2)[C@@]2(C)c3[nH]c4ccccc4c3CCN2C1=O (stereo not given in full) | inactive
Cc1noc(C)c1CCC(=O)N1CCCC(CCC(=O)NCc2ccccc2F)C1 (stereo not given) | inactive
COCCn1c(N)c(C(=O)NCC2CCCO2)c2nc3ccccc3nc21 (stereo not given) | inactive
Cn1c(=O)c2c(nc(NC3CCCCC3)n2Cc2ccccc2)n(C)c1=O | inactive
CC(=O)C[C@@H](O)CC(=O)[C@@H]1OC(=O)[C@@H](C)C/C=C\Cc2ccccc21 | inactive
CCN1C(=O)C(CC(=O)Nc2ccc(OC)cc2)N(CCc2ccccc2F)C1=S (stereo not given) | inactive
COC(=O)C1CC(O)CN1C(=O)NC1CCCCC1 (stereo not given) | inactive
CCCCn1c(=O)[nH]c(=O)c2c1nc(-c1cc(Cl)c(OC)c(OC)c1)n2C | inactive
CNc1nc2c(c(=O)[nH]c(=O)n2C)n1CCCc1ccccc1 | inactive
COc1ccc(/C=N/NS(=O)(=O)c2ccc(NC(C)=O)cc2)cc1 | inactive
N/C(=N\S(=O)(=O)c1cc(C(F)(F)F)cc(C(F)(F)F)c1)c1ccccc1 | inactive
C[C@@H]1CN([C@@H](C)CO)C(=O)c2cc(NC(=O)Nc3ccc4c(c3)OCO4)ccc2O[C@H]1CN(C)S(=O)(=O)c1ccc(F)cc1 | inactive
COC(=O)c1ccc(CSc2nc3sc(C(=O)O)c(C)c3c(=O)[nH]2)cc1 | inactive
CC1CCN(C(=S)NC(=O)c2cccc([N+](=O)[O-])c2)CC1 | inactive
COc1ccccc1CNC(=O)COc1ccc(S(=O)(=O)N2CCOCC2)cc1C | inactive
O=C(CN1C(=O)c2ccccc2C1=O)NCC1COc2ccccc2O1 (stereo not given) | inactive
O=C(NC1CC2CCC1C2)C1COc2ccccc2O1 (stereo not given) | inactive
COc1ccccc1/C=C1\SC(=S)N(CCC(=O)NNC(=O)c2ccccc2OC)C1=O | inactive
CNC[C@@H]1Oc2c(NC(=O)Nc3ccccc3)cccc2C(=O)N([C@@H](C)CO)C[C@H]1C | inactive
N#Cc1cc(-c2ccccc2)nnc1Sc1ccccc1 | inactive
COc1ccc(OCC(=O)N2CCC3(CC2)CC(=O)c2ccccc2O3)cc1 | inactive
CCc1ccc([C@@H]2CC=C(C(=O)O)[C@H](c3ccc(Br)cc3)N2S(=O)(=O)c2ccc(C)cc2)cc1 | inactive
Cc1ccc(S(=O)(=O)N2[C@@H](c3ccc(Br)cc3)C(C(=O)O)=CC[C@H]2c2cccc(Cl)c2)cc1 | inactive
